Rows were chosen to be rich in hits. Some 3% of all compounds tested hit in one or more screens of this group.
Wnt bcat act – activates Wnt/beta-catenin signaling in a reporter cell assay; activator, plate reader; AID 743398; activation, % at 9.35 µM; hit rate 1.2% among 300,000; in the data active means activation above about 30%, passing the limit was not always enough; inconclusive means no clear call, values can overlap the other calls;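 further: 0% = neutral control wells and 100% = positive control wells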
MITF TRPM1 HTS – MITF TRPM1 promoter activation in melanoma cells. AID 588334. hit rate 0.75% among 300,000. activation, % at 12.5 µM. SK-MEL-5 TRPM1-promoter luciferase, 24 h; % of positive control, neutral wells = 0;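 active means mean activation of at least 80% with every replicate also reaching 80%; inconclusive means mean reaches 80% but some replicate falls short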;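 further: 0% = neutral control wells and 100% = parthenolide positive control wells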
esBAF inh – blocks esBAF chromatin remodeling in mouse ES cells. reporter increase, % at 12.5 µM. Bmi1-luciferase knock-in reporter, 24 h; 100% = twice the neutral-well signal. hit rate 2% among 350,000; in the data active means activation above about 40%; inconclusive means no clear call, values can overlap the other calls;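 further: 0% = median of the plate's neutral control wells and 100% = double that signal; a rise in the Bmi1 reporter signal indicates esBAF inhibition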
C2C12 statin – suppression of simvastatin myotoxicity; C2C12 myotubes + simvastatin, ATP luminescence, 48 h; scaled: DMSO 0, geranylgeraniol control 100; rescue of ATP level, % at 7.49 µM; hit rate 0.78% among 330,000; AID 602340;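 active means mean ATP rescue above about 67%, or every replicate alone reaching that limit, limit read from the data, passing the limit was not always enough; inconclusive means no clear call, values can overlap the other calls; inactive means mean under the limit and some replicate under it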;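 further: myotubes were challenged with 10 µM simvastatin during compound exposure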
Numbers without * were called inactive; ? = inconclusive; . = no result given.

SMILES	Wnt bcat act	MITF TRPM1 HTS	esBAF inh	C2C12 statin
O=C(c1cccnc1)N1C[C@@H]2[C@H](c3ccccc31)[C@H](CO)N2C(=O)Nc1ccccc1Cl	.	.	-2	12
CCCn1nc2cc(C(=O)NCCc3ccc(C)cc3)ccc2c1OCC	-1	-10	-2	2
O=C(Nc1ccccc1)c1cccc(N2C(=O)CCC2=O)c1	-1	-3	19	97*
Cc1cc2c(cc1C)C(=O)CCC2	1	.	-1	6
C[C@@H]1CN([C@@H](C)CO)C(=O)Cc2cc(NS(=O)(=O)c3ccc(F)cc3)ccc2O[C@H]1CN(C)Cc1ccc2c(c1)OCO2	.	.	4	63
Nc1cccc2c1C(=O)N(C(=O)c1cccc(S(=O)(=O)N3CCCC3)c1)C2=O	.	.	-7	138*
C[C@@H]1CCCCO[C@@H](CN(C)C(=O)Nc2ccc3c(c2)OCO3)[C@H](C)CN([C@H](C)CO)C(=O)c2cc(NC(=O)Nc3ccccc3)ccc2O1	.	.	10	.
C[C@H]1CN([C@@H](C)CO)C(=O)Cc2cc(NC(=O)NC3CCCCC3)ccc2O[C@@H]1CN(C)C(=O)Nc1cccc2ccccc12	.	.	-2	36
Cc1ccc(F)cc1NC(=O)CCc1c(C)nn(-c2ccc(N3CCCCC3)nn2)c1C	8	48	65*	-8
C[C@H]1CN([C@@H](C)CO)S(=O)(=O)c2ccc(-c3cccnc3)cc2O[C@@H]1CN(C)Cc1ccncc1	.	.	-4	24
COC(=O)C[C@H]1CC[C@@H]2[C@H](COc3ccc(NC(=O)c4cc(C)on4)cc3C(=O)N2C)O1	.	.	-3	19
CCC(=O)N(C)C[C@H]1Oc2ncc(-c3ccccc3F)cc2C(=O)N([C@H](C)CO)C[C@@H]1C	.	.	1	-5
CN1C(=O)c2cccc3c(S(=O)(=O)NCc4ccco4)ccc1c23	.	-14	-18	110*
Nc1nc(Nc2ccccc2Br)nc(C(F)(F)F)n1	5	23	20	-12
O=C(N[C@H]1CC[C@H](CC(=O)N2CCc3ccccc3C2)O[C@@H]1CO)C1CC1	.	.	4	3
COCC(=O)Nc1ccc2c(c1)[C@@H]1C[C@@H](CC(=O)NC3CCCCC3)O[C@@H](CO)[C@@H]1O2	.	.	-1	-8
COc1ccc(NC(=O)N(C)C[C@@H]2Oc3c(NC(=O)Nc4c(C)noc4C)cccc3C(=O)N([C@H](C)CO)C[C@@H]2C)cc1	.	.	4	-38
CN(CC12CC3CC(CC(C3)C1)C2)C(=O)c1ccco1	-2	-1	3	5
O=C(OCC(=O)N1CCCCCC1)c1ccccc1Br	14	75	54*	-12
CCn1cnc2cc(NCc3ccc(N(C)C)cc3)ccc21	10	9	36	28
Cc1cccc(NC(=O)c2cnn3ccccc23)c1C	-1	?	42*	6
CCCC(=O)Nc1ccc2c(c1)C(=O)N(C)[C@H]1CC[C@H](CC(=O)NC3CCCC3)O[C@@H]1CO2	.	.	-6	0
O=c1[nH]cnc2cc(-c3ccccc3)sc12	.	.	42*	3
Cc1ccc(N=Nc2c(C)[nH]n(-c3ccccc3)c2=O)cc1Br	0	.	-3	-10
CCON1C(=O)C(C)(C)N(OCC)C(=O)C1(C)C	43*	-9	.	.
SMILES	Wnt bcat act	MITF TRPM1 HTS	esBAF inh	C2C12 statin
CCCn1c(C)cc(C(=O)CN2C(=O)NC3(CCCCCC3)C2=O)c1C	29	.	54*	-19
CC(=O)NC1CCC(OC(=O)Nc2ccccc2)CC1 (stereo unspecified)	2	37	53*	-1
CO[C@H]1CN(C)C(=O)c2ccc(NC(C)=O)cc2OC[C@@H](C)N(Cc2ccccn2)C[C@H]1C	.	.	-2	11
C[C@H]1CN([C@@H](C)CO)C(=O)c2cc(-c3ccccc3F)cnc2O[C@H]1CN(C)C(=O)CN(C)C	.	.	2	14
O=C(NC1CCCC1)[C@@H]1[C@@H](CO)[C@@H]2Cn3c(ccc(-c4ccncc4)c3=O)[C@@H]2N1CC1CC1	.	.	-3	8
O=C(COc1ccc(Br)cc1Cl)NC1CCCCC1	23	88*	.	.
O=C(C1CC12CCCC2)N1CCC(CO)(Cc2ccccc2Cl)CC1 (stereo unspecified)	56*	5	.	.
Cc1cccc(Nc2nc3c(s2)CCCC3)c1	65*	103*	.	.
C=CCn1cc(-c2ccccc2)cc(C#N)c1=O	.	19	-4	141*
COc1cccc(-c2nnc(-c3ccc(C(F)(F)F)cc3)o2)c1OC	.	.	53*	1
CC(C)=CCc1c(O)cc2c(=O)c3ccc(O)cc3oc2c1O	-2	.	59*	24
COc1ccc(Cn2c(-c3ccc(Br)cc3)c[n+]3ccccc23)cc1	58*	-14	-16	-145
COc1ccc(NC(=O)c2coc3ccccc23)cc1OC	.	112*	83*	-8
CC(=O)c1cccc2c(O)c(C3=Nc4ccccc4C3=O)[nH]c12	40*	-38	13	.
Cc1ccc(NC(=O)c2cnn(-c3ccccc3)c2C)c(C)c1	45*	68	40	-8
C[C@H]1CN([C@@H](C)CO)C(=O)Cc2cc(NS(=O)(=O)c3ccc(F)cc3)ccc2O[C@@H]1CN(C)C(=O)Nc1ccc(C(F)(F)F)cc1	.	.	1	12
Cc1ccc(OCc2ccc(C(=O)NCC3CCCO3)cc2)cc1 (stereo unspecified)	-1	-5	.	.
COC(=O)Cc1c(C)c2ccc(OCC(=O)N(C)C)cc2oc1=O	.	9	-10	0
COc1cc(/C=C/C(=O)O)cc(OC)c1	.	-11	-2	-4
CCOc1ccccc1NC(=O)CN1C(=O)CSC(C)C1=O (stereo unspecified)	-1	-6	.	.
CCc1ccc(NC(=S)Nc2cccc3cnccc23)cc1	34*	7	62*	10
O=C(C[C@H]1C[C@@H]2c3cc(NC(=O)NC4CCCC4)ccc3O[C@@H]2[C@@H](CO)O1)NCc1cc(F)ccc1F	.	.	1	1
COc1cccc(NC(=S)Nc2cc(C)cc(C)n2)c1	54*	.	?	-4
CC1(C)CC(=O)c2sc(NC(=O)c3cccs3)nc2C1	.	9	.	.
COc1ccc2nc(NC3=NCCC3)sc2c1	57*	65	58*	-21
SMILES	Wnt bcat act	MITF TRPM1 HTS	esBAF inh	C2C12 statin
Cc1ccc(SCC(=O)Nc2nccs2)cc1	0	58	24*	.
Cc1noc(C)c1S(=O)(=O)Nc1cccc2c1O[C@H](CN(C)Cc1ccc3c(c1)OCO3)[C@H](C)CN([C@H](C)CO)C2=O	.	.	-3	27
Cc1nnc(NC(=O)c2ccc(N3CCCC3=O)cc2)s1	25	85*	?	-17
CNC(=O)C[C@H]1CC[C@H]2[C@H](COc3ccc(NC(=O)c4ccc5c(c4)OCO5)cc3C(=O)N2C)O1	.	.	10	-11
Cc1ccc(C(=O)NCC(=O)OCc2csc(-c3ccccc3)n2)cc1	2	3	.	.
O=C(CSc1nncs1)NCCCc1ccccc1	78*	4	.	.
O=c1oc(-c2ccc([N+](=O)[O-])cc2)nc2ccccc12	10	.	.	.
